# Experiments:
# Assay in all cases: DAPPL (digital affinity profiling via proximity ligation, sequencing); 10 mM Tris-HCl pH 7.5, 50 mM NaCl, 1 mM DTT, 4% glycerol, room temperature, 30 min; GST-TFs on glutathione beads, 16-mer random dsDNA library, 0.1% formaldehyde crosslink after washing; high values mean tight binding
# FEV = biological target: T1, FEV (Homo sapiens, UniProt Q99581 1-238); settings: protein: recombinant; tags: N-terminal GST; dsDNA, one strand shown
# T1 sequence: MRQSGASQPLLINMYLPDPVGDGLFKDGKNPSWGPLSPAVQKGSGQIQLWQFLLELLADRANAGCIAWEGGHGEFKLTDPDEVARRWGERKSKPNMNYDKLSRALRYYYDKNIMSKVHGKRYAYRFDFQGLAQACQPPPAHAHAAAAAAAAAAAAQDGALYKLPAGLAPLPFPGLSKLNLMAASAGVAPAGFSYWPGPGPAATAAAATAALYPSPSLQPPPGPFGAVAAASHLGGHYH
# Method in brief: (§1)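 Sequencing on an Illumina NextSeq500 followed washing, crosslinking with 0.1% formaldehyde, proximity ligation (BsaI/T4 ligase, 1 h, 37 °C) and PCR amplification of pools that had been incubated for 30 min at room temperature with 200 nmole of a random double-stranded 16-mer DNA library in Tris/NaCl/DTT/glycerol buffer. Each pool held DNA-barcoded human transcription factors, expressed in yeast as GST fusions and captured on glutathione beads, plus a tag-only sample. Binding signal is a hexamer's read frequency for a factor divided by its frequency in the tag-only sample.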
# ETV5 = ETV5 (Homo sapiens, UniProt P41161 1-510); settings: protein: recombinant; tags: N-terminal GST; dsDNA, one strand shown
# Method in brief: as §1
# HSF1 = HSF1 (Homo sapiens, UniProt Q00613 1-529); settings: protein: recombinant; tags: N-terminal GST; chain copies: 3; dsDNA, one strand shown
# Method in brief: as §1
# SPIC = biological target: T2, SPIC (Homo sapiens, UniProt Q8N5J4 1-248); settings: protein: recombinant; tags: N-terminal GST; dsDNA, one strand shown
# T2 sequence: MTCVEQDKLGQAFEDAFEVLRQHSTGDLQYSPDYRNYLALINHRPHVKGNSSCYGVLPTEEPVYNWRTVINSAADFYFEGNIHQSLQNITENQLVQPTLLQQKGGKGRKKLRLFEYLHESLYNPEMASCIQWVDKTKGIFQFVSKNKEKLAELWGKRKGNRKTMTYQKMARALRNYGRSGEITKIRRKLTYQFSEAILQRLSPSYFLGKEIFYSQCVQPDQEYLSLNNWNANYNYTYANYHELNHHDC
# Method in brief: as §1
# ELF4 = ELF4 (Homo sapiens, UniProt Q99607 1-663); settings: protein: recombinant; tags: N-terminal GST; dsDNA, one strand shown
# Method in brief: as §1
# ELK4 = biological target: T3, ELK4 (Homo sapiens, UniProt P28324-2 1-405); settings: protein: recombinant; tags: N-terminal GST; dsDNA, one strand shown
# T3 sequence: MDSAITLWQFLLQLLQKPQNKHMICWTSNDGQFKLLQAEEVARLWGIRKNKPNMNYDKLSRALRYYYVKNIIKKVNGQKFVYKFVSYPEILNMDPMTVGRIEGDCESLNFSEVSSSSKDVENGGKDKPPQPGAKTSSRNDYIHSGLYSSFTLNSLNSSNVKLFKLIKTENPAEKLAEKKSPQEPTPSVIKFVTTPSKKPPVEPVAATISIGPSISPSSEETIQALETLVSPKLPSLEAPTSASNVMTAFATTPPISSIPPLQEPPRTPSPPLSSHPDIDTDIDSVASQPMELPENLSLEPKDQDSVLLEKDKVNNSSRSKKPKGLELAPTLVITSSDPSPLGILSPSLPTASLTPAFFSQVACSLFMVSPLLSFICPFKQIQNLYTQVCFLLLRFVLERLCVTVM
# Method in brief: as §1
# ETV2 = biological target: T4, ETV2 (Homo sapiens, UniProt O00321 1-342); settings: protein: recombinant; tags: N-terminal GST; dsDNA, one strand shown
# T4 sequence: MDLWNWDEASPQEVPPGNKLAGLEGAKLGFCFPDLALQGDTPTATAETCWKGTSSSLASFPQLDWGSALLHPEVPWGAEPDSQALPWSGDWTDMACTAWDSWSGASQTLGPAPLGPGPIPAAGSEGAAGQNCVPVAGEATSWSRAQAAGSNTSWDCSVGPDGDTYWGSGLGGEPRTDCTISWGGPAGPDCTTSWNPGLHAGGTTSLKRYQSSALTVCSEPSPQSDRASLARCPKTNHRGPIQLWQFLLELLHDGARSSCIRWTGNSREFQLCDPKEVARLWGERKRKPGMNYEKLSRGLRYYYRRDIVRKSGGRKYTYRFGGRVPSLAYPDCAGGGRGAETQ
# Method in brief: as §1
# ELF3 = biological target: T5, ELF3 (Homo sapiens, UniProt P78545 1-371); settings: protein: recombinant; tags: N-terminal GST; dsDNA, one strand shown
# T5 sequence: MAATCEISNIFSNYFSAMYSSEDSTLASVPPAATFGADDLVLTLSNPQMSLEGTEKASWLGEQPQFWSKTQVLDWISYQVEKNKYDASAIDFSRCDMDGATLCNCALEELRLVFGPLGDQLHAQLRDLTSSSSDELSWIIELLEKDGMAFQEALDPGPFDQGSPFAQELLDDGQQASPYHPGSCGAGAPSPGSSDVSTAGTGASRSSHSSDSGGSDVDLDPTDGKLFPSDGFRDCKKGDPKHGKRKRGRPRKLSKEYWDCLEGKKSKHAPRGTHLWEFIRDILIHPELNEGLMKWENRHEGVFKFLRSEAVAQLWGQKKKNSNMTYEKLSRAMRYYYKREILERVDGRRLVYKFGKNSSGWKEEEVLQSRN
# Method in brief: as §1
# CRX = CRX (Homo sapiens, UniProt O43186 1-299); settings: protein: recombinant; tags: N-terminal GST; dsDNA, one strand shown
# Method in brief: as §1
# ETV1 = ETV1 (Homo sapiens, UniProt P50549 1-477); settings: protein: recombinant; tags: N-terminal GST; dsDNA, one strand shown
# Method in brief: as §1
# ERF = biological target: T6, ERF (Homo sapiens, UniProt P50548 1-548); settings: protein: recombinant; tags: N-terminal GST; dsDNA, one strand shown
# T6 sequence: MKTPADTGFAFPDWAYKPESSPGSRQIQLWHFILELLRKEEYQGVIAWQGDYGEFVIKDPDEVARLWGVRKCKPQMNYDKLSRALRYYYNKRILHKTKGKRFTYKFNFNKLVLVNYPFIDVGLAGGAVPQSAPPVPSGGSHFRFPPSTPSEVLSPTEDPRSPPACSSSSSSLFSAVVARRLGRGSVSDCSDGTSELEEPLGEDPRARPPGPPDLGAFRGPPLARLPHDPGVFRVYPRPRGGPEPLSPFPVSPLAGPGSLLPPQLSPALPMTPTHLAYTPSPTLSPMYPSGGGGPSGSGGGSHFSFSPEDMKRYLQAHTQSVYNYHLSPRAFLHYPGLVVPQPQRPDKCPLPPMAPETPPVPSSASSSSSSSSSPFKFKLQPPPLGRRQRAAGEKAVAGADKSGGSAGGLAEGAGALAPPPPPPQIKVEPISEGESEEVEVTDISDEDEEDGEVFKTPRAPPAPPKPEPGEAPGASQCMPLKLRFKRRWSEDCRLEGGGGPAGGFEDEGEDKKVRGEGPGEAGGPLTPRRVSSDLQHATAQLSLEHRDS
# Method in brief: as §1
# ETV3L = biological target: T7, ETV3L (Homo sapiens, UniProt Q6ZN32 1-361); settings: protein: recombinant; tags: N-terminal GST; dsDNA, one strand shown
# T7 sequence: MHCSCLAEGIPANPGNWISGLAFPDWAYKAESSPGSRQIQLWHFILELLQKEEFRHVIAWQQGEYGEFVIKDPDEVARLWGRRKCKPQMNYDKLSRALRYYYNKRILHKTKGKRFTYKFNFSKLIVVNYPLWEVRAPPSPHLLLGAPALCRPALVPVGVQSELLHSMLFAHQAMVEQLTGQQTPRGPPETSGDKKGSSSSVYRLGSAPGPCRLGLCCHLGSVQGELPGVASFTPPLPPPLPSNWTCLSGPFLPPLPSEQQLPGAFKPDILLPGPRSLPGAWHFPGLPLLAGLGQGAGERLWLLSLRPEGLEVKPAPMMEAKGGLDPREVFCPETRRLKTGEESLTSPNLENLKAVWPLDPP
# Method in brief: as §1
# ETS2 = biological target: T8, ETS2 (Homo sapiens, UniProt P15036 1-469); settings: protein: recombinant; tags: N-terminal GST; dsDNA, one strand shown
# T8 sequence: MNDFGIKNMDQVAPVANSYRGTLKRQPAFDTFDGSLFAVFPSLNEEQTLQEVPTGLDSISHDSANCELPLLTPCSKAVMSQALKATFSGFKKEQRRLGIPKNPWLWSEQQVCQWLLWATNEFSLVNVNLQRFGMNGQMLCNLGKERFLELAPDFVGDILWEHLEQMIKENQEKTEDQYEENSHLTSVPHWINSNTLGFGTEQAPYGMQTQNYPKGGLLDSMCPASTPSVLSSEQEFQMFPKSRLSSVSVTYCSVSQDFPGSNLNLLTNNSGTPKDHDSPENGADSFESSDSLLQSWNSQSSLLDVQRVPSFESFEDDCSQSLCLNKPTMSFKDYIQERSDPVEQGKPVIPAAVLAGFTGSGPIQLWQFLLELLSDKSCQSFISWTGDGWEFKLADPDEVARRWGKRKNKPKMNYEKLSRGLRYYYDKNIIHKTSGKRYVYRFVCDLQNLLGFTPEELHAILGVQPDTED
# Method in brief: as §1
# ELF5 = biological target: T9, ELF5 (Homo sapiens, UniProt Q9UKW6-2 1-255); settings: protein: recombinant; tags: N-terminal GST; dsDNA, one strand shown
# T9 sequence: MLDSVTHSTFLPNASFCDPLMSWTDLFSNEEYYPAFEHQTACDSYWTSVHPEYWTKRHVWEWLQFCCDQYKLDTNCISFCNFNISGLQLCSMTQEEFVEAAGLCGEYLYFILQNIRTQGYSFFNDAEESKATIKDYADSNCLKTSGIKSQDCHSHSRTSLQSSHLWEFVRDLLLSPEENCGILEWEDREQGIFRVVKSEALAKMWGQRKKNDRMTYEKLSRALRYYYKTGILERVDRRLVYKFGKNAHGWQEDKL
# Method in brief: as §1
# ETV3 = biological target: T10, ETV3 (Homo sapiens, UniProt P41162-2 1-143); settings: protein: recombinant; tags: N-terminal GST; dsDNA, one strand shown
# T10 sequence: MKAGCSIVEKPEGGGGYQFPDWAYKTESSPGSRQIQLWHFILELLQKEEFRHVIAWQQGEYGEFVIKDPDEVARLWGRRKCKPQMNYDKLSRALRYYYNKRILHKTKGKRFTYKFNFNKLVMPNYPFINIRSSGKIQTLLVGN
# Method in brief: as §1
# ETV6 = ETV6 (Homo sapiens, UniProt P41212 1-452); settings: protein: recombinant; tags: N-terminal GST; dsDNA, one strand shown
# Method in brief: as §1
# ETV7 = biological target: T11, ETV7 (Homo sapiens, UniProt Q9Y603 1-341); settings: protein: recombinant; tags: N-terminal GST; dsDNA, one strand shown
# T11 sequence: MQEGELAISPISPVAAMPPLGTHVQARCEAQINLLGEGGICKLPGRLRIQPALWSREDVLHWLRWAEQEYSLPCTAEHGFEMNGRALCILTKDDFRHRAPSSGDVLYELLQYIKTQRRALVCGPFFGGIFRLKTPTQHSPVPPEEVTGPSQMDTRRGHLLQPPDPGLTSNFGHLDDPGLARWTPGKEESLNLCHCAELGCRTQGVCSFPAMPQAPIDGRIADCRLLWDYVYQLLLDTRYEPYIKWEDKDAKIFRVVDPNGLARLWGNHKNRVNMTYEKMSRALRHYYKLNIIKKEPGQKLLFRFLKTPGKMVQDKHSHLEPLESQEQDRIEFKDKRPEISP
# Method in brief: as §1
# Chain of ELF4 (Q99607 whole entry): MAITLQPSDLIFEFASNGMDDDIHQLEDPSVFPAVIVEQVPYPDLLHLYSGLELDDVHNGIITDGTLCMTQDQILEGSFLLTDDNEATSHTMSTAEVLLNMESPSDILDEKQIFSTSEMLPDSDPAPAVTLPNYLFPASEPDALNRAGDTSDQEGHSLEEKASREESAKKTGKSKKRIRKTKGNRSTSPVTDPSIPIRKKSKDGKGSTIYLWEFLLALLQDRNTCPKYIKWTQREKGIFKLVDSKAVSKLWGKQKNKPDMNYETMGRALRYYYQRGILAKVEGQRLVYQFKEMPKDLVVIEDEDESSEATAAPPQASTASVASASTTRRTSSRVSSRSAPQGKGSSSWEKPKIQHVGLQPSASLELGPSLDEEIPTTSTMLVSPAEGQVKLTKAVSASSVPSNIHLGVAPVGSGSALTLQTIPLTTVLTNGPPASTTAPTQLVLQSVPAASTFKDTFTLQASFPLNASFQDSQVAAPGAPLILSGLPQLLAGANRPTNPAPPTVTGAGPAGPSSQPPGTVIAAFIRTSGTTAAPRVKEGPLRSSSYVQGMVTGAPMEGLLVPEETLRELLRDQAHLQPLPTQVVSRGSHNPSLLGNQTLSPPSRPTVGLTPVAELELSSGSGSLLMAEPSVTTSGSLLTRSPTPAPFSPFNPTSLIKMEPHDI
# Chain of ETV1 (P50549 whole entry): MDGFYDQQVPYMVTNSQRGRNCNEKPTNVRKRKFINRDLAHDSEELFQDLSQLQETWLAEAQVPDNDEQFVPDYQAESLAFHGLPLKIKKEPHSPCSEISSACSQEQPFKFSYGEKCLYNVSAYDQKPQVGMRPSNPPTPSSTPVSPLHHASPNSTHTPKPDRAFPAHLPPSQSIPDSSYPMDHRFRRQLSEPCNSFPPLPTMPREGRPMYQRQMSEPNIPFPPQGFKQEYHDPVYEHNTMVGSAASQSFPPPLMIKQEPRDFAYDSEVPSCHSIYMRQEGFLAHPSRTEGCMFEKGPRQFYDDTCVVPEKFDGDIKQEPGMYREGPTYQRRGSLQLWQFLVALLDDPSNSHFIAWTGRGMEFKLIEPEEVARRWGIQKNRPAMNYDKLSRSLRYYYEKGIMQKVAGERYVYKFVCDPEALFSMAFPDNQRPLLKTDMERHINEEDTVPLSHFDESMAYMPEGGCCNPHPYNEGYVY
# Chain of HSF1 (Q00613 whole entry): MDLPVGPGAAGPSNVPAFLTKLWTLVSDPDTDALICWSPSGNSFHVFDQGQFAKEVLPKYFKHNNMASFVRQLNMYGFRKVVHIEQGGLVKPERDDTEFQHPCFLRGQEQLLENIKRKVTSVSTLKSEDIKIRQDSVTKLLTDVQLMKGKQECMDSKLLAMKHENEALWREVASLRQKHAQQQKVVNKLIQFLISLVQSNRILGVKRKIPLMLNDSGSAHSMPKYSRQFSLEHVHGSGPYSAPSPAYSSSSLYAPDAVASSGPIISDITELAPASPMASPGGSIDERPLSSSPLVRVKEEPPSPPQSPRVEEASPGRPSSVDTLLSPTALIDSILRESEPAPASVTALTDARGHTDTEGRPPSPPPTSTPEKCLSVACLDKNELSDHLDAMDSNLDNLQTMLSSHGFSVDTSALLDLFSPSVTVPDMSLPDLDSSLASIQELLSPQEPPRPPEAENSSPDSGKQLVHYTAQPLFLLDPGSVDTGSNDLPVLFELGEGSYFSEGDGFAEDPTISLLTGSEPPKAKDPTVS
# Chain of ETV5 (P41161 whole entry): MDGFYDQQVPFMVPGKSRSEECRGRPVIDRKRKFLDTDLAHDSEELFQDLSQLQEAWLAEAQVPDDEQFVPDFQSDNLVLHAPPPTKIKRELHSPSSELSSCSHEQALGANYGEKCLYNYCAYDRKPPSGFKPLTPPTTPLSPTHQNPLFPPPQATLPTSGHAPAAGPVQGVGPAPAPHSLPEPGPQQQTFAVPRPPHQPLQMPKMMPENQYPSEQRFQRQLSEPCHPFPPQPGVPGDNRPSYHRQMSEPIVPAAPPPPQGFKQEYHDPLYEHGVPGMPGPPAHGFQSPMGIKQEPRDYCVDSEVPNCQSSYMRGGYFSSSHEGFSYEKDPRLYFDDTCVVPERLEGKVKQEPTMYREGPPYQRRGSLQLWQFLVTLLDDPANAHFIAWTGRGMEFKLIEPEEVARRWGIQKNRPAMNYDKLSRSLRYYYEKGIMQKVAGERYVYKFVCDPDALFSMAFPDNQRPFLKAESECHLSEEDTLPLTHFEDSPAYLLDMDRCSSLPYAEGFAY
# Chain of CRX (O43186 whole entry): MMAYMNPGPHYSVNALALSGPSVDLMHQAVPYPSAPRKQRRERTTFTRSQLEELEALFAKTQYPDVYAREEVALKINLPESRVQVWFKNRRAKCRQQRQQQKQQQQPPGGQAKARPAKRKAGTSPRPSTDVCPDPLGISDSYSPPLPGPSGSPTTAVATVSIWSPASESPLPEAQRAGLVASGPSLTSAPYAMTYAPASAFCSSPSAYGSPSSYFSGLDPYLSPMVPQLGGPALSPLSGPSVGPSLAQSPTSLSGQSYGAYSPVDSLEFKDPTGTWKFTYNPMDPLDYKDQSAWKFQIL
# Chain of ETV6 (P41212 whole entry): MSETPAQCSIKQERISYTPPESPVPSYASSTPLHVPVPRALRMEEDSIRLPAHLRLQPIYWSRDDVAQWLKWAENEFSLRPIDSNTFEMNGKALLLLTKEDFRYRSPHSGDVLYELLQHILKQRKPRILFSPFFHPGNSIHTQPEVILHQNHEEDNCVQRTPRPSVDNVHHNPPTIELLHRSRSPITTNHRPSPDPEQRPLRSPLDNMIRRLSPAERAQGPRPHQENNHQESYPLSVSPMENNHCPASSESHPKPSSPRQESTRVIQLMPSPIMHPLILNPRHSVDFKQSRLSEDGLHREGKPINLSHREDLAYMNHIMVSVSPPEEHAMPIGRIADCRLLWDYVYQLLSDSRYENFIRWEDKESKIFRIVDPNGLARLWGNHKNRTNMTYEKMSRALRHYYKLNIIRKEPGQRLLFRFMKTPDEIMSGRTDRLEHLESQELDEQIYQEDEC
Sequence,binding signal (FEV),binding signal (ETV5),binding signal (HSF1),binding signal (SPIC),binding signal (ELF4),binding signal (ELK4),binding signal (ETV2),binding signal (ELF3),binding signal (CRX),binding signal (ETV1),binding signal (ERF),binding signal (ETV3L),binding signal (ETS2),binding signal (ELF5),binding signal (ETV3),binding signal (ETV6),binding signal (ETV7)
AGCCCC,"1.12 fold enrichment (6-mer frequency, TF over GST control)","1.14 fold enrichment (6-mer frequency, TF over GST control)","1.02 fold enrichment (6-mer frequency, TF over GST control)","1.09 fold enrichment (6-mer frequency, TF over GST control)","1.07 fold enrichment (6-mer frequency, TF over GST control)","1.17 fold enrichment (6-mer frequency, TF over GST control)","1.23 fold enrichment (6-mer frequency, TF over GST control)","1.15 fold enrichment (6-mer frequency, TF over GST control)","1.17 fold enrichment (6-mer frequency, TF over GST control)","1.02 fold enrichment (6-mer frequency, TF over GST control)","1.03 fold enrichment (6-mer frequency, TF over GST control)","1.07 fold enrichment (6-mer frequency, TF over GST control)","1.09 fold enrichment (6-mer frequency, TF over GST control)","1.01 fold enrichment (6-mer frequency, TF over GST control)","1.11 fold enrichment (6-mer frequency, TF over GST control)","1.12 fold enrichment (6-mer frequency, TF over GST control)",
ATCATT,"1.08 fold enrichment (6-mer frequency, TF over GST control)","1.07 fold enrichment (6-mer frequency, TF over GST control)","1.18 fold enrichment (6-mer frequency, TF over GST control)","1.01 fold enrichment (6-mer frequency, TF over GST control)","1.05 fold enrichment (6-mer frequency, TF over GST control)","1.06 fold enrichment (6-mer frequency, TF over GST control)","1.15 fold enrichment (6-mer frequency, TF over GST control)","1.05 fold enrichment (6-mer frequency, TF over GST control)","1.28 fold enrichment (6-mer frequency, TF over GST control)","1.06 fold enrichment (6-mer frequency, TF over GST control)","1.13 fold enrichment (6-mer frequency, TF over GST control)","1.07 fold enrichment (6-mer frequency, TF over GST control)","1.01 fold enrichment (6-mer frequency, TF over GST control)",,,"1.06 fold enrichment (6-mer frequency, TF over GST control)","1.01 fold enrichment (6-mer frequency, TF over GST control)"

# — paper PMC7862700, “An all-to-all approach to the identification of sequence-specific readers for epigenetic DNA modifications on cytosine”
